# Shiga toxin inh: blocks Shiga toxin action in Vero cells. AID 2315. Vero cells, Shiga toxin protein synthesis inhibition reporter. inhibition, % at 38.7 µM. 290,000 tested, 9.2% active; in the data active means inhibition mostly above about 28%, no sharp cut-off; inactive means mostly below about 43%; further: 0% is about no effect
# Vaccinia mCherry: inhibitors of vaccinia virus infection (mCherry reporter signal) | Potency, µM (highest dose often 36.5 µM), without a hit: at the highest dose activity change, negative = inhibition, usual class: inhibitors | Vaccinia virus mCherry reporter infection, fluorescence | 310,000 tested, 0.63% active; calls by dose curve; tested in A549 cells; further: potency means the concentration at half of the fitted maximal effect; on the % scale 0 is the no-effect control and ±100 the full control effect; nearly all actives have a fitted effect of over 35% in size
# CHX counter: counter-screen hit for Shiga toxin inhibitors, cycloheximide | 300,000 tested, 12% active | AID 2314 | max response, % | cell reporter, cycloheximide protein synthesis inhibition counterscreen; in the data active means max response mostly above about 13%, no sharp cut-off; inactive means mostly below about 14%; further: read at 38.3 µM for the half of the compounds with a filed dose; 0% is about no effect
# Vaccinia Venus: vaccinia inhibition (Venus reporter). 330,000 tested, 0.46% active. Vaccinia virus Venus reporter expression, fluorescence. Potency, µM (highest dose often 36.5 µM), for the others: at the highest dose activity change, negative = inhibition, most hits filed as inhibitors; calls by dose curve; tested in A549 cells; further: potency means the concentration at half of the fitted maximal effect; on the % scale 0 is the no-effect control and ±100 the full control effect; nearly all actives have a fitted effect of over 30% in size
# MARV entry inh: inhibitors of Marburg virus binding or cell entry | AID 540276 | Potency, µM (doses to about 37.8 µM), without a hit: top-dose activity change, negative = inhibition, usual class: inhibitors | 300,000 tested, 1.8% active | Marburg virus pseudotyped entry inhibition, cell reporter; calls by dose curve; tested in HEK293 cells; further: potency means the concentration at half of the fitted maximal effect; on the % scale 0 is the no-effect control and ±100 the full control effect
# LASV entry inh: inhibitors of Lassa virus binding or cell entry; Lassa virus pseudotype entry inhibition, cell reporter; Potency, µM (doses to about 37.9 µM), for the others: at the top dose activity change, negative = inhibition, most hits filed as inhibitors; 300,000 tested, 1.2% active; calls by dose curve; tested in HEK293 cells; further: potency means the concentration at half of the fitted maximal effect; on the % scale 0 is the no-effect control and ±100 the full control effect; nearly all actives have a fitted effect of over 50% in size
# * = called active by the depositor; i = inactive; ? = inconclusive; nt = no result shown; + = active, no number; [ ] = another dose, or the depositor's remark. Shown is part of a subset that was picked to be rich in hits.
SMILES,Shiga toxin inh,Vaccinia mCherry,CHX counter,Vaccinia Venus,MARV entry inh,LASV entry inh
CCCCCCCCCCn1cc(C(C)=O)c(=O)[nH]c1=O,-14,nt,-1,nt,-8%,5%
CCN(CC)C(=O)Oc1ccc2cc(Br)ccc2c1,123*,-7%,28*,-22%,?,2%
COc1ccc(S(=O)(=O)CCC(=O)N2CCN(c3ccc(C(C)=O)cc3)CC2)cc1,56*,?,15*,-21%,?,?
Cc1cccc(-c2nc3scc(CCNS(=O)(=O)c4ccc(F)cc4C)n3n2)c1,nt,-4%,nt,2%,nt,2%[46.1 µM]
O=C(/C=C(\O)c1ccccc1)c1ccccc1O,nt,-12%,nt,-16%,nt,nt
Cc1ccc(NC(=S)NCC2CCCO2)cc1C (stereo not given),12,nt,9,nt,0%,-11%
Cc1cccc(C(=O)Nc2cc(OCc3cccc(F)c3)c(Cl)cc2Cl)c1,32,nt,16*,nt,24%,0%
O=C(Nc1ccc2c(c1)OCCO2)NC1(C(F)(F)F)Oc2ccccc2O1,89*,?,92*,-5%,nt,nt
Cc1ccc(C(C)C)c(OCCCN(C)Cc2ccccc2)c1,11,-21%,-3,-13%,8.2µM*,?
COc1cccc(NC(=O)Nc2ccc(C(C)(C)C)cc2)c1,51*,-18%,25*,-23%,?,?
CCNC(=O)c1ccccc1NC(=O)c1cccc(S(=O)(=O)N2CCC(C)CC2)c1,-12,nt,-3,?,?,-16%
O=C(COc1ccccc1)NCC(=O)N/N=C/c1ccc(Br)cc1,-6,-3%,5,-22%,3%,0%
O=c1/c(=C/c2ccccn2)sc2nc3ccccc3n12,126*,-9%,36*,4%,?,-10%
COCC(=O)NC1CC(C)(C)Cc2c1cnn2-c1ccc(F)cc1 (stereo not given),14,nt,10,nt,nt,nt
COc1ccc(NC(=S)N2CCCC2)cc1,23,-15%,23,-23%,?,?
O=C(CN1C(=O)/C(=C/c2ccccc2F)SC1=S)NC1C=CS(=O)(=O)C1 (stereo not given),-5,-8%,-1,-14%,-6%[46.1 µM],-22%[46.1 µM]
CC(C)=CCC/C(C)=C/CC/C(C)=C/COc1ccc2ccc(=O)oc2c1,nt,-9%,nt,1%,nt,nt
C[C@H](CO)N1C[C@H](C)[C@@H](CN(C)Cc2ccncc2)Oc2c(NS(=O)(=O)c3cn(C)cn3)cccc2C1=O,nt,i,nt,-6%,nt,nt
COc1cccc(-c2cc(C(=O)NCCCn3ccnc3)no2)c1,103*,i,23*,-1%,?,9%
Cc1nnc(Nc2ccc(S(N)(=O)=O)cc2)c2ccccc12,nt,i,-3,-14%,-13%[46.1 µM],?
Cc1ccccc1OCCNC(=O)c1ccco1,97*,31%,36*,-4%,13%[46.1 µM],16%
Cc1ccc2[nH]c3c(=O)n(CCN4CCOCC4)cnc3c2c1,61*,-19%,39*,-10%,5%,8%
Cc1ccc(CNC(=O)C2CCCN(c3ncnc4onc(-c5ccc(F)cc5)c34)C2)cc1 (stereo not given),nt,-9%,nt,-7%,nt,4%[46.1 µM]
COc1ccc(CCNC(=O)c2cnc3sc(N4CCCCCC4)nn3c2=O)cc1,nt,?,nt,?,11%[46.1 µM],nt
O=C(NCCc1cnn(-c2ccccc2)c1)c1cc(COc2c(F)cccc2F)on1,68*,-21%,27*,-25%,?,0%[46.1 µM]
SMILES,Shiga toxin inh,Vaccinia mCherry,CHX counter,Vaccinia Venus,MARV entry inh,LASV entry inh
Cc1cc(C)cc(OCC(=O)Nc2ccc(-c3nc4ccccc4s3)cc2)c1,nt,?,nt,-24%,19%[46.1 µM],?
CC(=O)Oc1ccccc1-c1nc(/C=C/c2ccccc2)no1,63*,i,47*,-10%,0%,?
CCOc1ccc(Nc2ncnc(N)n2)cc1,45*,-6%,18,-18%,11%,19%
O=C(CC1SC(=Nc2cccc3ccccc23)N(Cc2ccccn2)C1=O)Nc1ccccc1Br (stereo not given),2,-1%,-3,-19%,?,?
Cn1ncc([N+](=O)[O-])c1C(=O)Nc1ccc(-c2nc3ccccc3[nH]2)cc1,48*,-14%,42*,?,0%,?
O=C(CSc1ccc(F)cc1)Nc1ccc(N2CCOCC2)cc1,30,nt,27*,nt,nt,nt
